Measured values published in PubChem BioAssay (Tox21).
Unmarked numbers belong to inactive results. Records with an inconclusive call do not appear. Where a call stands in place of a potency, no number is given. The source made the active and inactive calls. Unless noted, the call rests on the fitted dose curve; in most records, active means well fitted curve in the direction sought with a large enough effect in the repeat runs; inconclusive means weak or mixed curves; inactive means no such curve, though single readings can be large; an effect the other way counts as inactive or inconclusive.

How the values were obtained:
[1] = qHTS assay to identify small molecule antagonists of the glucocorticoid receptor (GR) signaling pathway - cell viability counter screen (AID 720693); further: nearly all actives have a fitted effect of over 55% in size
[2] = qHTS assay for identifying genotoxic compounds that show differential cytotoxicity against isogenic chicken DT40 cell lines with known DNA damage response pathways - wild type cell line (AID 743012); further: nearly all actives have a fitted effect of over 60% in size
Method in brief: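 Cells (DT40 wild type, 300/well) are treated with DMSO-dissolved compounds after a ~0.5 h pre-incubation and kept 40 h at 37 C/5% CO2. Viability is then measured by CellTiter-Glo luminescence following 30 min at room temperature.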

[3] = qHTS assay for identifying genotoxic compounds that show differential cytotoxicity against isogenic chicken DT40 cell lines with known DNA damage response pathways - Rad54/Ku70 mutant cell line (AID 743015); further: nearly all actives have a fitted effect of over 60% in size
[4] = qHTS assay to identify small molecule antagonists of the androgen receptor (AR) signaling pathway - cell viability counter screen (AID 743033; further: nearly all actives have a fitted effect of over 45% in size)
[5] = qHTS assay to identify small molecule antagonists of the androgen receptor (AR) signaling pathway using the MDA cell line - cell viability counter screen (AID 743041; further: nearly all actives have a fitted effect of over 45% in size)
Method in brief: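 Same-well cytotoxicity was assessed by CellTiter-Fluor in MDA-kb2 AR-luc cells after 16 h of compound treatment under R1881 agonism.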

[6] = qHTS assay to identify small molecule antagonists of the thyroid receptor (TR) signaling pathway - cell viability counter screen (AID 743064); further: nearly all actives have a fitted effect of over 50% in size
Method in brief: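 Fluorescence from CellTiter-Fluor, added after 23.5 h exposure at 37 °C, reported viability of GH3.TRE-Luc cells co-treated with compound and 1 nM T3. Measured in the same wells as the luciferase TR readout.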

[7] = qHTS assay to identify small molecule antagonists of the thyroid receptor (TR) signaling pathway (AID 743065); further: series mostly up to about 70 µM; nearly all actives have a fitted effect of over 55% in size
Method in brief: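 GH3.TRE-Luc rat pituitary cells (two TREs driving luciferase) were dosed with compound, then stimulated with 1 nM T3 (final) for 23.5 h at 37 C. ONE-Glo luminescence was the read-out, with CellTiter-Fluor fluorescence as the cytotoxicity counter-screen.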

[8] = tested on: thyroid hormone receptor (rat, GH3 cells); assay: qHTS assay to identify small molecule agonists of the thyroid receptor (TR) signaling pathway (AID 743066; calls by dose curve; further: potency means the concentration at half of the fitted maximal effect)
[9] = molecular target: Estrogen receptor (Homo sapiens) (UniProt P03372); assay: qHTS assay to identify small molecule antagonists of the estrogen receptor alpha (ER-alpha) signaling pathway (AID 743069; active means well fitted curve in the direction sought with a large enough effect in the signal ratio in the repeat runs, not every such curve was filed as active; the % refers to the signal ratio; further: potency means the concentration at half of the fitted maximal effect)
Method in brief: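 Reporter cells (ER-alpha-bla, HEK293 background) are conditioned overnight in stripped-serum medium (2% charcoal-stripped FBS). Compound and 17beta-estradiol exposure runs 18 hr at 37C, 5% CO2.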

[10] = qHTS assay to identify small molecule antagonists of the estrogen receptor alpha (ER-alpha) signaling pathway - cell viability counter screen (AID 743074; calls by dose curve;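 further: HEK293 cells carrying ER-alpha-UAS-bla reporter stimulated with 17beta-estradiol; nearly all actives have a fitted effect of over 45% in size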)
[11] = molecular target: Estrogen receptor (Homo sapiens) (UniProt P03372); assay: qHTS assay to identify small molecule agonists of the estrogen receptor alpha (ER-alpha) signaling pathway (AID 743075; calls by dose curve;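 further: HEK293 GripTite cells with ER-alpha and UAS-driven beta-lactamase reporter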)
[12] = molecular target: Estrogen receptor (Homo sapiens) (UniProt P03372); assay: qHTS assay to identify small molecule agonists of the estrogen receptor alpha (ER-alpha) signaling pathway using the BG1 cell line (AID 743079); further: nearly all actives have a fitted effect of over 20% in size
[13] = qHTS assay to identify small molecule antagonists of the estrogen receptor alpha (ER-alpha) signaling pathway using the BG1 cell line (AID 743080; calls by dose curve;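 further: BG1 cells stimulated with 17beta-estradiol alongside compound; series mostly up to about 70 µM; nearly all actives have a fitted effect of over 25% in size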)
Method in brief: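 Readout is ONE-Glo luminescence, taken 30 min at room temperature after reagent addition, preceded by a CellTiter-Fluor viability read; BG1-Luc-4E2 cells had received compound and 17beta-estradiol for 21.5 h at 37 C.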

Aromatase (Homo sapiens) = Aromatase (Homo sapiens) (UniProt P11511); assay: qHTS assay to identify aromatase inhibitors (AID 743083); further: series mostly up to about 70 µM; nearly all actives have a fitted effect of over 55% in size
[14] = qHTS assay to identify small molecule antagonists of the estrogen receptor alpha (ER-alpha) signaling pathway using the BG1 cell line - cell viability counter screen (AID 743081);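 further: compound given together with 17beta-estradiol as the ER stimulus; series mostly up to about 70 µM; nearly all actives have a fitted effect of over 45% in size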
[15] = qHTS assay for identifying genotoxic compounds that show differential cytotoxicity against isogenic chicken DT40 cell lines with known DNA damage response pathways - Rev3 mutant cell line (AID 743014); further: nearly all actives have a fitted effect of over 55% in size
[16] = molecular target: Androgen receptor (Homo sapiens) (UniProt P10275); assay: qHTS assay to identify small molecule agonists of the androgen receptor (AR) signaling pathway (AID 743036; active means well fitted activation curve with a large enough effect in the signal ratio in the repeat runs, with a control signal flat, not every such curve was filed as active; the % refers to the signal ratio)
Method in brief: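 Fluorescence from a beta-lactamase FRET substrate served as read-out in AR-UAS-bla GripTite HEK293 cells. Cells were treated with DMSO-dissolved compounds for 16 h at 37C, then with LiveBLAzer B/G substrate for 2 h at room temperature.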

[17] = molecular target: Androgen receptor (Homo sapiens) (UniProt P10275); assay: qHTS assay to identify small molecule agonists of the androgen receptor (AR) signaling pathway using the MDA cell line (AID 743040; further: nearly all actives have a fitted effect of over 20% in size)
Method in brief: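 Human breast carcinoma MDA-kb2 reporter cells (MMTV-luc, AR/GR elements) were treated for 16 h at 37C in 0% CO2 following a 5 h settling period. Signal was quantified by ONE-Glo luminescence.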

[18] = molecular target: Androgen receptor (Homo sapiens) (UniProt P10275); assay: qHTS assay to identify small molecule antagonists of the androgen receptor (AR) signaling pathway using the MDA cell line (AID 743042; further: nearly all actives have a fitted effect of over 55% in size)
Method in brief: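 MDA-kb2 breast carcinoma cells carrying MMTV-luciferase (AR/GR responsive) were co-treated with compounds and the agonist R1881 for 16 h at 37C. Inhibition read as ONE-Glo luminescence; CellTiter-Fluor fluorescence measured in parallel for cytotoxicity.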

[19] = molecular target: Androgen receptor (Homo sapiens) (UniProt P10275); assay: qHTS assay to identify small molecule antagonists of the androgen receptor (AR) signaling pathway (AID 743035; active means well fitted inhibition curve with a large enough effect in the signal ratio in the repeat runs, not every such curve was filed as active; the % refers to the signal ratio)
Method in brief: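 Antagonism is scored as loss of R1881-driven beta-lactamase reporter expression in HEK293 cells carrying the reporter under a UAS element, after 16 h co-treatment at 37C and a 2 h room-temperature FRET substrate read.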

Sequence of Aromatase (Homo sapiens) (P11511 whole entry, looked up): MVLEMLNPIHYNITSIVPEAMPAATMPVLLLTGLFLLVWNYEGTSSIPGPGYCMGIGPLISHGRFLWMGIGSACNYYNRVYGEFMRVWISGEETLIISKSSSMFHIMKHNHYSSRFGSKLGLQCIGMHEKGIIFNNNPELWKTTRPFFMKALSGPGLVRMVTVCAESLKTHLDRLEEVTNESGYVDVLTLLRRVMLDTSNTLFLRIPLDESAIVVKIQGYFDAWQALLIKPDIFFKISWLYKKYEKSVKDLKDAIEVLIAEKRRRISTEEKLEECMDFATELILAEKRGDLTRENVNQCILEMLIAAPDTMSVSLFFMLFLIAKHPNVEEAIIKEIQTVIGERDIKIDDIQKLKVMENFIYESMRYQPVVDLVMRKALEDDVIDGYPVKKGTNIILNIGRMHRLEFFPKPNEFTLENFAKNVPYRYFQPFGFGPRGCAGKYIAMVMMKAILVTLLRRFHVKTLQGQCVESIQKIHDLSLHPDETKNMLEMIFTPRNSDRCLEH
Sequence of Estrogen receptor (Homo sapiens) (P03372 whole entry, looked up): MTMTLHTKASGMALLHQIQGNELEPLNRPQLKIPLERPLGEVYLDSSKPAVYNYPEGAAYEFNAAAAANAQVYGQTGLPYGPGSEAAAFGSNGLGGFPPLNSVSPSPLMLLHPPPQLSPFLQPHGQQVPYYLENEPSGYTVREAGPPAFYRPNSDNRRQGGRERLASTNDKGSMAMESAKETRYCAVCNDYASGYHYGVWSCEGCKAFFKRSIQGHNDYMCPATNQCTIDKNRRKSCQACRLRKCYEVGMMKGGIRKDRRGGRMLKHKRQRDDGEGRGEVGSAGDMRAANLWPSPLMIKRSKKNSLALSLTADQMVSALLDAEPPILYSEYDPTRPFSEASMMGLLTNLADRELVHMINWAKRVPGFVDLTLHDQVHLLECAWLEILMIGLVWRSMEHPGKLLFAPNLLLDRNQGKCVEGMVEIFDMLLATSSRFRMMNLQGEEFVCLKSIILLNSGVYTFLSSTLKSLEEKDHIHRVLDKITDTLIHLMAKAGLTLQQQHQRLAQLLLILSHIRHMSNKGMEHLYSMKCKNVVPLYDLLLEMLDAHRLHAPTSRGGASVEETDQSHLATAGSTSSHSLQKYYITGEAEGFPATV
Sequence of Androgen receptor (Homo sapiens) (P10275 whole entry, looked up): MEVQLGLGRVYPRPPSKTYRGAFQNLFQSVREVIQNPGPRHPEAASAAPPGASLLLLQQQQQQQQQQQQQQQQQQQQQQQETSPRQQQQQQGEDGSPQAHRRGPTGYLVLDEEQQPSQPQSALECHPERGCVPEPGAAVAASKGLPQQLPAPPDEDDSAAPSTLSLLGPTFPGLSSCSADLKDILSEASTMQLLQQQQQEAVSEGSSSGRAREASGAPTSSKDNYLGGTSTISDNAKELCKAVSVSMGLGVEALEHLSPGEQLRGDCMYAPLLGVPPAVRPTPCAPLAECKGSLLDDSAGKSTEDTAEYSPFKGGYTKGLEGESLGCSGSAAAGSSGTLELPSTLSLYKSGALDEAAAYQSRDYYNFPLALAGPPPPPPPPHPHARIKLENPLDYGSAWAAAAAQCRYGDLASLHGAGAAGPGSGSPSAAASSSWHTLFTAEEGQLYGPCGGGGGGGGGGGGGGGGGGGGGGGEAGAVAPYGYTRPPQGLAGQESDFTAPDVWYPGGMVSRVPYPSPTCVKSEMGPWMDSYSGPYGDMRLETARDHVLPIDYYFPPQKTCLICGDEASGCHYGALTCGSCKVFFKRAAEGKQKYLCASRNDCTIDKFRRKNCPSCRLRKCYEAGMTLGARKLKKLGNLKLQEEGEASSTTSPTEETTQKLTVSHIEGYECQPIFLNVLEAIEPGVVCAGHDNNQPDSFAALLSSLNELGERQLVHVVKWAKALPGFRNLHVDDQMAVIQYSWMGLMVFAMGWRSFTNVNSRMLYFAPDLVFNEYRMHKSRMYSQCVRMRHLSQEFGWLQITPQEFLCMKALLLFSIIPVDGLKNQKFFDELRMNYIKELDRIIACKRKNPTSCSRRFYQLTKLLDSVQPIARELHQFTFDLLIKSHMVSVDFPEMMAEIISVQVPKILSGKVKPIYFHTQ

| SMILES | Potency [1] | Potency [2] | Potency [3] | outcome [4] | outcome [5] | Potency [6] | Potency [7] | Potency [8] | Potency [9] | Potency [10] | Potency [11] | Potency [12] | outcome [13] | outcome (Aromatase (Homo sapiens)) | outcome [14] | Potency [15] | outcome [16] | outcome [17] | outcome [18] | Potency [19] |
| --- | --- | --- | --- | --- | --- | --- | --- | --- | --- | --- | --- | --- | --- | --- | --- | --- | --- | --- | --- | --- |
| CCCOC(=O)CCCCC(=O)OCCC | inactive | inactive | inactive | inactive | inactive | inactive | inactive | inactive | inactive | inactive | inactive | inactive | inactive | inactive |  |  |  |  |  |  |
| Nc1ccc(S(=O)(=O)NC(=O)c2ccccc2)cc1 | inactive | inactive | inactive | inactive | inactive | inactive | inactive | inactive | inactive | inactive | inactive | inactive |  | inactive | inactive |  |  |  |  |  |
| Cc1ccccc1C(=O)N1CC/C(=N\OS(=O)(=O)O)c2ccc(Cl)cc21 | inactive | inactive | inactive | inactive | inactive | inactive | inactive | inactive | inactive |  | inactive | inactive |  | inactive | inactive |  |  |  |  |  |
| O=S1(=O)CCCC1 | inactive | inactive | inactive | inactive | inactive | inactive | inactive | inactive | inactive | inactive | inactive | inactive | inactive | inactive | inactive |  |  |  |  |  |
| Cc1ccc(S(=O)(=O)NC(=O)NC2CCCCCCC2)cc1 | inactive | inactive | inactive | inactive | inactive | inactive | inactive | inactive |  | inactive |  |  |  | inactive | inactive |  |  |  |  |  |
| C=CCOc1c(Br)cc(C(C)(C)c2cc(Br)c(OCC=C)c(Br)c2)cc1Br | inactive | inactive |  | inactive | inactive | inactive |  |  | inactive | inactive | inactive | inactive |  | inactive | inactive | inactive |  |  |  |  |
| CC(C)C(=O)c1ccccc1 | inactive | inactive | inactive | inactive | inactive | inactive | inactive | inactive | inactive | inactive | inactive | inactive |  | inactive | inactive |  |  |  |  |  |
| O=S(=O)(O)CCO | inactive | inactive | inactive | inactive | inactive | inactive | inactive | inactive | inactive | inactive | inactive | inactive | inactive | inactive | inactive |  |  |  |  |  |
| NS(=O)(=O)c1ccccc1OC(F)(F)F | inactive | inactive |  | inactive | inactive | inactive |  |  |  | inactive |  |  |  | inactive | inactive | inactive |  |  |  |  |
| COc1cc(C=O)ccc1OC(=O)C(C)C | inactive | inactive |  | inactive | inactive | inactive | inactive | inactive |  | inactive |  |  |  | inactive | inactive | inactive |  |  |  |  |
| BrC/C=C/CBr | inactive | inactive | inactive | inactive | inactive | inactive | inactive | inactive |  | inactive |  |  |  | inactive | inactive |  |  |  |  |  |
| COc1cc([N+](=O)[O-])ccc1N | inactive | inactive | inactive | inactive |  |  | inactive | inactive | 6.92 µM [inhibitor] (active) | inactive | inactive | inactive | inactive | inactive |  |  | inactive | inactive | inactive |  |
| COc1ccc(OC)c(NC(=O)CC(C)=O)c1 | inactive | inactive | inactive | inactive | inactive | inactive | inactive | inactive |  | inactive |  |  |  |  | inactive |  |  |  |  |  |
| CCC(C)(C)C1CCC(=O)CC1 | inactive | inactive | inactive | inactive | inactive | inactive | inactive | inactive | inactive | inactive | inactive |  | inactive | inactive | inactive |  | inactive | inactive | inactive | inactive |
| NC(=O)NNC(N)=O | inactive | inactive | inactive | inactive | inactive |  | inactive | inactive | inactive | inactive | inactive | inactive | inactive | inactive | inactive |  |  |  |  |  |
| CC(=O)Nc1ncc([N+](=O)[O-])s1 | inactive | inactive | inactive | inactive | inactive | inactive | inactive | inactive | inactive | inactive | inactive | inactive |  | inactive | inactive |  |  |  |  |  |
| C[N+](C)(C)CC(O)CCl (configuration not stated) | inactive | inactive | inactive | inactive | inactive | inactive | inactive | inactive | inactive | inactive | inactive | inactive |  | inactive | inactive |  |  |  |  |  |
| C=C(C)C(=O)OC | inactive | inactive | inactive | inactive | inactive | inactive | inactive | inactive |  |  |  |  |  | inactive | inactive |  |  |  |  |  |
| CCCCCCCCCCC | inactive | inactive | inactive | inactive | inactive | inactive | inactive | 54.5 µM (active) | inactive | inactive | inactive | inactive |  | inactive | inactive |  | inactive | inactive | inactive | inactive |
| NS(=O)(=O)c1ccc(Cl)c(S(N)(=O)=O)c1 | inactive | inactive | inactive | inactive | inactive | inactive | inactive | inactive | inactive | inactive | inactive | inactive | inactive | inactive | inactive |  |  |  |  |  |
| C[CH2][Ge]([Cl])([CH2]C)[CH2]C | inactive |  | inactive | inactive | inactive |  | inactive | inactive |  |  |  |  |  | inactive | inactive |  |  |  |  |  |
| C=C[Si](C)(C)O[Si](C)(C)C=C | inactive |  | inactive | inactive | inactive | inactive | inactive | inactive | inactive | inactive | inactive | inactive | inactive | inactive | inactive | inactive |  |  |  |  |
| CCOC(=O)CCCCCCCCC(=O)OCC | inactive |  |  | inactive | inactive | inactive | inactive | inactive | inactive | inactive | inactive |  | inactive | inactive | inactive |  |  |  |  |  |
| CC(C)SCc1ccco1 |  | inactive | inactive | inactive | inactive |  | inactive | inactive | inactive | inactive | inactive | inactive | inactive | inactive | inactive |  |  |  |  |  |
| CCCCCCCCCCCCC1CO1 (configuration not stated) | inactive |  |  | inactive | inactive | inactive | inactive | inactive | inactive | inactive | inactive | inactive |  | inactive | inactive |  |  |  |  |  |
| C1CCN2C[C@@H]3C[C@@H](CN4CCCC[C@@H]34)[C@H]2C1 |  | inactive | inactive | inactive | inactive | inactive | inactive | inactive |  | inactive |  |  |  | inactive |  | inactive |  |  |  |  |
